# Bioassay records from PubChem.
# EPAC1 agonist = human EPAC1 agonism, validation | EPAC1 Rap1b BODIPY-GDP exchange, fluorescence | actives 1% (n = 16,000) | AID 1645883 | Potency, µM, actives largely listed as activators; further: nearly all actives have a fitted effect of over 70% in size
# Target sequence (O95398 whole entry, looked up): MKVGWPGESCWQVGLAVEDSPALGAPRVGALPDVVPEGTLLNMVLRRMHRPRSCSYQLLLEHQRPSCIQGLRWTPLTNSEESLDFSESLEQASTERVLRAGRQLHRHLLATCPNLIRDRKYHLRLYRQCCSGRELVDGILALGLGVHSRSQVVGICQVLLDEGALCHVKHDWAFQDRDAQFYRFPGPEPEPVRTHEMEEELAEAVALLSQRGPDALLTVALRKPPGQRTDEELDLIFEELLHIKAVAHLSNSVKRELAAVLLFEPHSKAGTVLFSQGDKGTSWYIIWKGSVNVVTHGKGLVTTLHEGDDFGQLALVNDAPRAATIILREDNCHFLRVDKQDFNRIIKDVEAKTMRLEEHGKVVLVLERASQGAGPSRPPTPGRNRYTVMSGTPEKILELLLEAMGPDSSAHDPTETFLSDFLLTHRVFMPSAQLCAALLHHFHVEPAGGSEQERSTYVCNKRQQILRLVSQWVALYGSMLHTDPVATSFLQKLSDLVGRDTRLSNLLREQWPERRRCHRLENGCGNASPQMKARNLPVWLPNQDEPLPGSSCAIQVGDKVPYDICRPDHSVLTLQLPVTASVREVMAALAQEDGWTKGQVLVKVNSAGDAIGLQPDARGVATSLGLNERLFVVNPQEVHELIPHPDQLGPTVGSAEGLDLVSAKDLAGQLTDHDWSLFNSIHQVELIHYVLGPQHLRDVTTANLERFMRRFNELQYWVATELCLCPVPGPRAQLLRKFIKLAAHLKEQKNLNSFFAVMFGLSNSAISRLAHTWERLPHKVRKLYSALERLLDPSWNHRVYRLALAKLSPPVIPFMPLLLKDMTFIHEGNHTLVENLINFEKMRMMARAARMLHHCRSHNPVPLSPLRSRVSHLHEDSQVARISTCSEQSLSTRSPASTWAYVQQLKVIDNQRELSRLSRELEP
# EPAC2 ant val = validation of human EPAC2 antagonists; Q8WZA2; EPAC2 Rap1B BODIPY-GDP exchange, fluorescence; actives 1.7% (n = 16,000); Potency, µM (titrated, usually from 112 µM), usual class: inhibitors; further: nearly all actives have a fitted effect of over 40% in size
#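 Fluorescent exchange read-out: 100 nM EPAC2 with 250 nM RAP1B–BODIPY-GDP and 50 uM GDP; BODIPY-GDP release lowers fluorescence. Read at 480/540 nm every 5 min for 30 min at room temperature; normalized to 6.5 mM cAMP.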
# Numbers stand for hits; 0 = inactive; ? = inconclusive; ! = a repeat was not active. Sampled rows, rich in hits. Any-hit rate of the full collection: about 2.9%. The call rests on the fitted dose curve; in most records, active means well fitted curve in the direction sought with a large enough effect; inconclusive means small, poorly fitted or top-dose-only effect, or another doubt; inactive means no such curve, though single readings can be large; an effect the other way counts as inactive or inconclusive.
SMILES,EPAC1 agonist,EPAC2 ant val
CN(Cc1ccco1)c1ncncc1-c1ccccc1Cl,?,0
COC(=O)[C@@H]1CCCN1C(=O)c1cnn(-c2ncc3c(n2)-c2ccccc2CCC3)c1C1CC1,0,0
O=S1(=O)CCOC[C@H](CC2CCCCC2)N1Cc1ccccc1F,0,?
CCOC(=O)C[C@H]1c2ccccc2S(=O)(=O)N1Cc1cccc(C(F)(F)F)c1,0,56µM
COCCn1c(=O)c(-c2cccs2)nc2cnc(N(C)C)nc21,112µM,0
CCC(=O)O[C@]1(C(=O)CCl)[C@@H](C)C[C@H]2[C@@H]3C[C@H](F)C4=CC(=O)C=C[C@]4(C)[C@@]3(F)[C@@H](O)C[C@@]21C,0,?
O=C(c1csnn1)N1CCC2(CC1)CN(c1cccc(-c3ccccc3)c1)C2,100µM,?
O=C(c1cccc(F)c1)N1CCC[C@@]2(CCN(c3cccc(-c4ccccc4)c3)C2)C1,0,0
CC1=C(/C=C/C(C)=C/C=C/C(C)=C/C=C/C=C(C)/C=C/C=C(C)/C=C/C2=C(C)C[C@@H](O)CC2(C)C)C(C)(C)C[C@H](O)C1,0,0
CCC(=O)OC1CCC2C3CCc4cc(O)ccc4C3CC[C@]12C (some centres undefined),0,40µM
c1cnc2cc3c(cc2n1)[C@@H]1CNC[C@H]3C1,0,0
CC(C)C[C@H]1C(=O)N2CCC[C@H]2[C@]2(O)O[C@](NC(=O)[C@@H]3C=C4c5cccc6[nH]c(Br)c(c56)C[C@H]4N(C)C3)(C(C)C)C(=O)N12,112µM!,0
CCc1oc2ccccc2c1C(=O)c1cc(I)c(O)c(I)c1,0,63.1µM
COc1ccc(-c2nc3cnc(Nc4cccc(OC)c4)nc3n(CCC#N)c2=O)cc1,100µM,0
CN1CCN(c2nc(-c3ccc(N(C)C)cc3)nc3ccccc23)CC1,0,0
CC(c1ccc(N(C)C)cc1)c1ccnc2ccccc12 (centres undefined),112µM,0
O=C(Nc1ccc(C(=O)Nc2ccc(C(=O)Nc3ccc(S(=O)(=O)O)c4cc(S(=O)(=O)O)cc(S(=O)(=O)O)c34)cc2)cc1)Nc1ccc(C(=O)Nc2ccc(C(=O)Nc3ccc(S(=O)(=O)O)c4cc(S(=O)(=O)O)cc(S(=O)(=O)O)c34)cc2)cc1,0,22µM
CN(C)c1ncnc2ccc(-c3ccoc3)cc12,0,0
CC(C)CC1C(=O)N2CCCC2C2(O)O[C@@](NC(=O)C3C=C4c5cccc6[nH]c(Br)c(c56)CC4N(C)C3)(C(C)C)C(=O)N12 (some centres undefined),?,0
Cc1ccc2[nH]c3c(c2c1)CN(C(=O)CC1(c2ccccc2)CC(=O)N(Cc2cccnc2)C1=O)CC3 (centres undefined),0,?
COc1cccc(N2[C@@H](CC(C)=O)c3cc(C(F)(F)F)ccc3S2(=O)=O)c1,0,?
CO[C@@H]1[C@@H](O[C@@H]2O[C@H](C)[C@@H](O[C@H]3C[C@@](C)(O)[C@@H](OC(=O)CC(C)C)[C@H](C)O3)[C@H](N(C)C)[C@H]2O)[C@@H](CC=O)C[C@@H](C)C(=O)/C=C/C2OC2C[C@@H](C)OC(=O)C[C@H]1OC(C)=O (some centres undefined),0,0
OC1(c2cccnc2)CCN(Cc2ccc3c(c2)CN(Cc2cc4ccccc4s2)CCO3)CC1,?,0
O=C(OC[C@H]1O[C@@H](OC(=O)c2cc(O)c(O)c(OC(=O)c3cc(O)c(O)c(O)c3)c2)[C@H](OC(=O)c2cc(O)c(O)c(OC(=O)c3cc(O)c(O)c(O)c3)c2)[C@@H](OC(=O)c2cc(O)c(O)c(OC(=O)c3cc(O)c(O)c(O)c3)c2)[C@@H]1OC(=O)c1cc(O)c(O)c(OC(=O)c2cc(O)c(O)c(O)c2)c1)c1cc(O)c(O)c(OC(=O)c2cc(O)c(O)c(O)c2)c1,0,22.4µM
COC(=O)[C@@]1(C)CCC[C@@]2(C)c3ccc(O)c(C(C)C)c3CCC21 (some centres undefined),0,?
SMILES,EPAC1 agonist,EPAC2 ant val
CCOC(=O)/C=C/c1ccc2oc3ccccc3c(=O)c2c1,0,0
CCC(=O)O[C@H]1CC[C@H]2[C@@H]3CCc4cc(O)ccc4[C@H]3CC[C@]12C,0,50µM
O=C1CC[C@@H](C(=O)N[C@H]2C[C@@H]2c2ccccc2)N1,0,0
CSc1nnc(CNC(=O)c2c(-c3ccccc3)noc2C)n1-c1ccc(F)cc1,0,0
COc1ccc(-c2nc3cnc(Oc4ccccc4)nc3n(CCC#N)c2=O)cc1,?,0
Cn1cccc1C(=O)N1CCC2(CCCN(c3cccc(-c4ccccc4)c3)C2)CC1,112µM,0
O=C(OCCOCCO)c1ccccc1Nc1cccc(C(F)(F)F)c1,0,0
Cc1c(C(=O)N2CC3CCC2C3)sc2ncnc(NCCc3c[nH]c4ccccc34)c12 (centres undefined),0,0
Cc1cnc(SCc2ccccn2)nc1C1CCCN(C(=O)c2scc3c2CCCC3)C1 (centres undefined),0,?
CCC1CN(CCNC(=O)c2cn3cc(C)ccc3n2)Cc2cc(OC)ccc2O1 (centres undefined),0,0
CC(C)[C@@H](C)/C=C/[C@@H](C)[C@H]1CC[C@H]2/C(=C/C=C3\C[C@@H](O)CC[C@@H]3C)CCC[C@]12C,0,0
O=C1NC(=O)[C@H]2[C@@H]1[C@@H]1C=C[C@H]2C1,0,0
COc1cccc(Cn2c(=O)c(CCc3ccccc3)nc3cnc(N4CCN(C)CC4)nc32)c1,112µM,0
CN(C)c1ccc(/C=C/c2ccnc3c(-c4ccccc4)cccc23)cc1,?,0
CCC(C)C(=O)OC1CC(C)C=C2C=CC(C)C(CCC3CC(O)CC(=O)O3)C21 (centres undefined),0,0
CCCCC(=O)O[C@H]1CC[C@H]2[C@@H]3CCc4cc(O)ccc4[C@H]3CC[C@]12C,0,50µM
COc1ccccc1CNC(=O)c1cnn(-c2nccc(-c3cccs3)n2)c1C,0,0
C[C@@H]1C/C=C/C=C/C=C/C=C/[C@H](O[C@@H]2O[C@H](C)[C@@H](O)[C@H](N)[C@@H]2O)C[C@@H]2O[C@](O)(C[C@@H](O)C[C@H]3O[C@@H]3/C=C/C(=O)O1)C[C@H](O)[C@H]2C(=O)O,0,0
CCCCCCCCCCCCCCCC[N+](C)(C)Cc1ccccc1,0,79.4µM
O=c1oc2c(O)c(O)cc3c(=O)oc4c(O)c(O)cc1c4c23,79µM!,0
Nc1cc(N)cc(N)c1,0,56.2µM
COc1ccccc1-c1cc(N(C)Cc2ccco2)ncn1,0,?
O=C(c1ccncc1)N1CCC2(CC1)CN(c1cccc(-c3ccccc3)c1)C2,?,0
COc1cc(-c2c(-c3ccc4c(c3)OCO4)noc2-c2ccsc2)ccc1F,0,?
O=C1O/C(=C/Br)CCC1c1cccc2ccccc12 (centres undefined),0,3.98µM
SMILES,EPAC1 agonist,EPAC2 ant val
CC(=O)c1ccc(-c2ccc3c4c(ccc3c2)OC(CNC(=O)C(C)N2CCOCC2)C4)s1 (centres undefined),0,0
C[C@H]1C=C2C=C[C@H](C)[C@H](CC[C@@H]3C[C@@H](O)CC(=O)O3)[C@H]2[C@@H](OC(=O)[C@@H](C)CCO)C1,0,56.2µM
CC(=O)C[C@H]1c2cc(C(F)(F)F)ccc2S(=O)(=O)N1Cc1ccccc1,0,?
CC1(C)CC[C@]2(C(=O)O)CC[C@@]3(C)C(=CCC4[C@@]5(C)CCC(O)C(C)(C)C5CC[C@@]43C)C2C1 (some centres undefined),0,0
O=c1cc(-c2cc(O)c(O)c(O)c2)oc2cc(O)cc(O)c12,0,?
C[C@]12CC[C@@H]3c4ccc(O)cc4CC[C@H]3[C@@H]1CC[C@@H]2OP(=O)(O)O,0,0
Cc1cc(C)n(-c2cccc(C(=O)NCC3Cc4cccc(-c5cccnc5)c4O3)c2)n1 (centres undefined),0,0
CC1(C)C(O)CC[C@]2(C)C1CC[C@@]1(C)C2C(=O)C=C2[C@@H]3C[C@@](C)(C(=O)O)CC[C@@]3(C)CCC21C (some centres undefined),0,7.08µM
